Screening results from PubChem.
RAD54 branch: inhibitors of human RAD54 branch migration, primary screen, biochemical, fluorescence, single point | DNA repair and recombination protein RAD54-like (Homo sapiens), Q92698 | RAD54 Holliday junction branch migration, FAM/BHQ fluorescence | inhibition, % at 10.4 µM | 360,000 tested, 0.14% active | AID 602329, 2012;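 active = mean normalized replicate activity at least 40 and at least half of replicates scoring 40 or more; inconclusive = only one of the two criteria met; inactive = mean below 40 and under half of replicates reaching 40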;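 also: 0% = median of neutral control wells and 100% = median of positive control wells; inhibitors cause a drop in the FAM fluorescence signal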
PREPL inhibitor: PREPL enzyme inhibitors, primary screen, biochemical, fluorescence polarization; 320,000 tested, 0.68% active; recombinant PREPL, fluorescence polarization activity-based probe; inhibition, % at 5.96 µM; AID 2751, 2010; Prolyl endopeptidase-like (Homo sapiens), Q4J6C6; in the data active = inhibition above about 43%;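 also: 0% = enzyme with DMSO and 100% = wells lacking enzyme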
RAD52 anneal inh: RAD52 DNA annealing inhibitors, primary screen, biochemical, FRET, single point, set 2; 360,000 tested, 0.46% active; DNA repair protein RAD52 homolog (Homo sapiens), P43351; recombinant RAD52 DNA annealing, FRET fluorescence; inhibition, % at 18.7 µM;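 active = every replicate showing at least 50% inhibition; inconclusive = mean inhibition at least 50% but not in every replicate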
Target sequence (P43351 whole entry, looked up): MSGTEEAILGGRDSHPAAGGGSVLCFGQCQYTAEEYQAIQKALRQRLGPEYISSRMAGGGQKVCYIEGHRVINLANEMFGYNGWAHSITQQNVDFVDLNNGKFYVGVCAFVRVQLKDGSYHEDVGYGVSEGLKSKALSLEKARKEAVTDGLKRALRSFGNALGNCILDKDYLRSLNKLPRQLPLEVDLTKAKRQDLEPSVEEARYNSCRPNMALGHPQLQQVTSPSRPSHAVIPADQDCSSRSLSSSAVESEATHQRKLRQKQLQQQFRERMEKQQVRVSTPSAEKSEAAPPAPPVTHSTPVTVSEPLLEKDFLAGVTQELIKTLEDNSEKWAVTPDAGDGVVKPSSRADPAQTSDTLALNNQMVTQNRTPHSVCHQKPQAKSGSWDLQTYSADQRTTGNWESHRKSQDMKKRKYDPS
MIN6 prolif: inducers of MIN6 beta-cell proliferation, primary screen, ATP luminescence, uHTS; MIN6 cells proliferation, ATPlite luminescence, 48 h; cells starved in 0.2% serum; 100% = growth in 10% serum; proliferation, % at 10 µM; 330,000 tested, 0.29% active;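 active = compounds whose signal lies at least 3.5 SD above the mean of all wells on their plate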;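 also: 0% = DMSO-treated cells in low-serum medium and 100% = 10% serum control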
FID counter: compounds displacing fluorescent DNA intercalator, primary screen, artefact control for HCV NS3 helicase inhibitor project, biochemical, FID fluorescence; DNA fluorescent intercalator displacement; inhibition, % at 7.9 µM; 290,000 tested, 0.17% active; AID 1845, 2009; in the data active = inhibition above about 37%;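 also: 0% = vehicle and 100% = reference compound; higher means more ethidium bromide displaced from hairpin DNA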
UBC13 inh: UBC13 polyubiquitin chain formation inhibitors, primary screen, biochemical, TR-FRET, uHTS; 330,000 tested, 0.47% active; AID 485273, 2010; inhibition, % at 20 µM; in the data active = inhibition above about 45%, passing the limit was not always enough; inconclusive = no clear call, values can overlap the other calls
Target sequence (P61088 whole entry, looked up): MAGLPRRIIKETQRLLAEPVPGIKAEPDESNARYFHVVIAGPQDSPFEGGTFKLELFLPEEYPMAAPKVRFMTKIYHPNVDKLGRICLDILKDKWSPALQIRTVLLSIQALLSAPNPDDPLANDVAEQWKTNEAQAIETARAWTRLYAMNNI
Casp3 counter: CASP3 inhibitor validation, counterassay for project on UBE2N polyubiquitination blockers, biochemical, one dose | shares compounds with UBC13 inh | Recombinant caspase-3, Caspase-Glo 3/7 luminescence, 60 min | inhibition, % at 20 µM | 1,400 tested, 4% active;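 active = mean inhibition across replicates above about 26%, limit read from the data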;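 also: plate controls were DMSO with caspase-3 for no effect and DMSO wells lacking enzyme for full effect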
UBC13 confirm: UBC13 polyubiquitination inhibitors, single-point retest, confirmation, biochemical, TR-FRET, single concentration | 1,400 tested, 68% active | shares compounds with UBC13 inh | inhibition, % at 10 µM; in the data active = inhibition above about 45%; inconclusive = no clear call, values can overlap the other calls
The depositor's hits bear a star; ? = inconclusive; / = not tested or not shown. The list is not random: actives were taken first. Their share in the collection is about 1.3%.

SMILES	RAD54 branch	PREPL inhibitor	RAD52 anneal inh	MIN6 prolif	FID counter	UBC13 inh	Casp3 counter	UBC13 confirm
CCCCN(CC)CCNC(=O)c1cc2c(=O)n(CC)c3ccccc3c2s1	14	-35	-2	-5	19	72*	-3	91*
NC(=O)c1nsc(C(=O)N(c2cccc(F)c2)C(C(=O)NC2CCCC2)c2ccco2)c1N (stereo not given)	-8	-2	-9	1	-17	53*	-1	33
CC(=O)Nc1ccc(S(=O)(=O)NNC(=O)C(=O)NNc2ccccn2)cc1	-11	4	-6	1	-8	58*	3	95*
Cc1ccc(C(=O)N[C@@H](C)CN2C3=NC[C@H](C(C)C)N3C[C@H]2Cc2ccc(O)cc2)cc1Br	13	35	30	-9	12	42	/	/
C[C@H]1CN([C@@H](C)CO)S(=O)(=O)c2ccc(C#CCN(C)C)cc2O[C@H]1CN(C)CC1CC1	-11	/	-5	/	/	/	/	/
CN1[C@@H]2c3ccc(-c4ccncc4)c(=O)n3C[C@@H]2[C@@H](CO)[C@@H]1C(=O)NCCc1ccccc1	-5	/	-2	/	/	/	/	/
COc1ccc(COC[C@@]23Oc4ccccc4[C@@H](NC(=S)N2C)[C@H]3CO[Si](C)(C)C(C)(C)C)cc1	1	/	19	/	/	/	/	/
CCCCn1c(-c2cccs2)nc2nc3ccccc3nc21	7	-9	/	-1	-1	56*	-1	45*
O[C@@H](c1cc(C(F)(F)F)nc2c(C(F)(F)F)cccc12)[C@H]1CCCCN1	26	-1	14	-8	/	64*	-2	45
COc1ccc(C2=Nn3c(nnc3-c3ccccc3F)SC2)cc1OC1CCOC1 (stereo not given)	-1	18	-20	4	/	46*	-1	31
CCC(=O)N1CC(=O)N2[C@@H](CO)[C@H](c3ccc(C#Cc4cccnc4)cc3)[C@@H]2C1	/	/	5	/	/	/	/	/
COc1cc(C(CCN2CCCC(C)C2)c2c(OC)cc(OC)c3c2OC(=O)CC3c2ccc(N(C)C)cc2)cc(OC)c1OC (stereo not given)	-1	28	/	-8	/	45*	-1	24
CC(C)c1ccc(NC(=O)C[n+]2ccn(C3=C([O-])c4ccccc4C3=O)c2)cc1	/	26	-14	0	10	56*	-4	47*
COCC#Cc1ccc2c(c1)O[C@@H](CN(C)S(=O)(=O)c1cccc(OC)c1)[C@@H](C)CN([C@@H](C)CO)S2(=O)=O	-4	/	20	/	/	/	/	/
C[C@H]1CN([C@@H](C)CO)C(=O)c2cc(-c3ccccc3F)cnc2O[C@H]1CN(C)C(=O)C1CCC1	2	/	-1	/	/	/	/	/
O=C(Cc1coc2cc3c(cc12)CCC3)NC1CCCCCCC1	11	-20	-1	-2	-20	11	/	/
CO[C@@H]1CN(C)C(=O)c2cc(NS(=O)(=O)c3ccccc3C)ccc2OC[C@@H](C)N(S(=O)(=O)c2ccccc2)C[C@H]1C	-3	/	2	/	/	/	/	/
Cc1noc(C)c1NC(=O)Nc1ccc2c(c1)CC(=O)N([C@H](C)CO)C[C@@H](C)[C@@H](CN(C)S(=O)(=O)c1ccc(F)cc1)O2	-30	/	3	/	/	/	/	/
Oc1ccc(-c2n[nH]c(=S)n2Cc2ccccc2)cc1	3	14	/	-4	-5	25	/	/
Cc1cccc(Nc2cc(C)c3c(O)cccc3n2)c1C	-9	11	-72	-6	18	74*	0	58*
CN1c2ccc(Br)cc2[C@@H]2[C@@H](CCN2C(=O)C2CCOCC2)[C@@H]1CO	-8	/	-16	/	/	/	/	/
Cc1ccc(S(=O)(=O)N(C)C[C@@H]2Oc3ccc(NC(=O)CCC(F)(F)F)cc3C(=O)N([C@H](C)CO)C[C@@H]2C)cc1	1	/	9	/	/	/	/	/
CCN(CC)CCOC(=O)c1ccc(N/C=C(/C#N)c2nc(-c3ccc4c(c3)OCO4)cs2)cc1	2	23	-114	-4	17	108*	1	132*
CC(=O)n1cc([C@H]2C=C(C(=O)NCc3ccccc3)O[C@@H](OCCCCO)C2)c2ccccc21	-8	3	-13	-3	-30	31	/	/
Cc1cc(NC(=O)Cn2c(=O)n(CCCCC(=O)NC3CCN(Cc4ccccc4)CC3)c(=O)c3ccccc32)n[nH]1	/	-6	-26	0	4	52*	-2	48*
SMILES	RAD54 branch	PREPL inhibitor	RAD52 anneal inh	MIN6 prolif	FID counter	UBC13 inh	Casp3 counter	UBC13 confirm
O=C1c2cccc3cccc(c23)C(=O)N1CC1CCN(CC(O)COc2ccc3ccccc3c2)CC1 (stereo not given)	30	-22	18	-6	/	79*	-1	85*
COC(=O)Cc1cc(=O)[nH]c(Nc2nc3ccccc3o2)n1	5	9	/	-1	-17	58*	18	73*
CCOC(=O)c1ccc(NC(=O)c2nc[nH]c2C(=O)NCC(=O)OC(C)(C)C)cc1	1	-8	/	-5	/	52*	-2	28
CCN1[C@@H]2c3ccc(-c4ccc(F)cc4)c(=O)n3C[C@@H]2[C@@H](CO)[C@@H]1C(=O)NC1CCC1	/	/	1	/	/	/	/	/
CCOC(=O)c1c(-c2ccccc2)oc2ccc(OC(C)C(=O)O)cc12 (stereo not given)	-4	5	-9	-3	-25	15	/	/
CCCOc1ccc(/C=N/NC(=O)CSCc2ccc([N+](=O)[O-])cc2)cc1OCC	4	-4	3	0	-7	90*	-4	93*
O=C(OCc1nc2scc(-c3ccccc3)c2c(=O)[nH]1)c1cc([N+](=O)[O-])ccc1Cl	/	0	-29	0	-3	46*	2	-3
CS(=O)(=O)c1ncc(Cl)c(C(=O)Nc2ccc(N3CCOCC3)cc2)n1	/	16	/	-4	3	45*	11	33
OC(CNCCc1ccc(C(F)(F)F)cc1)COC(c1ccccc1)c1ccccc1 (stereo not given)	7	-10	11	-7	36	37	/	/
O=C(CSc1ccccc1C(=O)NCCCN1CCCC1=O)NCc1ccco1	4	-3	/	-3	-7	50*	0	4
O=S(=O)(NC1CCCCC1)c1ccc(Cl)nc1	-7	-2	/	-1	0	50*	-5	10
